# Measurements as given in PubChem BioAssay AID1159580 (chemical genetic matrix, 2015).
# “And” between values parts separate entries of the source, which are not always exact repeats. Equal entries are not always repeated. The whole screen tested about 5,500 compounds, of which about 2,000 (36%) were called active. Roughly 18% stayed inconclusive and do not appear here. Rule as the data show it: active = normalized growth mostly below about 0.91 (no sharp cut-off); inconclusive = no clear call, values can overlap the other calls; inactive = mostly above about 0.92. The list shows a part of the results.
# Assay: chemical genetic growth profiling, strain panel (AID 1159580);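 also: tested at 20 µM; growth read once vehicle control cultures reached saturation at 30 °C; 1 = growth at the plate median or of vehicle wells; lower values mean less growth of the strain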
# Settings: S. cerevisiae deletion strains, growth OD
structure (smiles),measurement,setting,value
O=NN(CCCl)C(=O)NCCCl,normalized growth,"locus YAL021C, strain ccr4, stronger effect = lower value",0.923 (inactive)
same,normalized growth,"locus YAL026C, strain drs2, stronger effect = lower value",0.955 (inactive)
same,normalized growth,"locus YAL030W, strain snc1, stronger effect = lower value",0.958 (inactive)
same,normalized growth,"locus YAL040C, strain CLN3, stronger effect = lower value",0.974 (inactive)
same,normalized growth,"locus YBL061C, strain skt5, stronger effect = lower value",0.942 (inactive)
same,normalized growth,"locus YBR009C, strain hhf1, stronger effect = lower value",0.912 (inactive)
same,normalized growth,"locus YBR021W, strain FUR4, stronger effect = lower value",0.954 (inactive)
same,normalized growth,"locus YBR023C, strain chs3, stronger effect = lower value",0.942 (inactive)
same,normalized growth,"locus YBR171W, strain sec66, stronger effect = lower value",0.92 (inactive)
same,normalized growth,"locus YBR229C, strain ROT2, stronger effect = lower value",0.986 (inactive)
same,normalized growth,"locus YBR231C, strain swc5, stronger effect = lower value",0.604 (active)
same,normalized growth,"locus YBR279W, strain paf1, stronger effect = lower value",0.929 (active)
same,normalized growth,"locus YCL011C, strain gbp2, stronger effect = lower value",0.902 (active)
same,normalized growth,"locus YCL016C, strain dcc1, stronger effect = lower value",0.847 (active)
same,normalized growth,"locus YCL029C, strain bik1, stronger effect = lower value",0.995 (inactive)
same,normalized growth,"locus YCL061C, strain MRC1, stronger effect = lower value",0.916 (active)
same,normalized growth,"locus YCL069W, strain vba3, stronger effect = lower value",0.962 (inactive)
same,normalized growth,"locus YCR088W, strain abp1, stronger effect = lower value",0.958 (inactive)
same,normalized growth,"locus YDL005C, strain med2, stronger effect = lower value",0.958 (inactive)
same,normalized growth,"locus YDL035C, strain GPR1, stronger effect = lower value",0.909 (inactive)
same,normalized growth,"locus YDL040C, strain nat1, stronger effect = lower value",0.959 (inactive)
same,normalized growth,"locus YDL074C, strain BRE1, stronger effect = lower value",0.93 (inactive)
same,normalized growth,"locus YDL101C, strain DUN1, stronger effect = lower value",0.964 (inactive)
same,normalized growth,"locus YDL134C, strain PPH21, stronger effect = lower value",0.979 (inactive)
same,normalized growth,"locus YDL185W, strain tfp1, stronger effect = lower value",0.98 (inactive)
same,normalized growth,"locus YDL192W, strain arf1, stronger effect = lower value",0.976 (inactive)
same,normalized growth,"locus YDR001C, strain nth1, stronger effect = lower value",0.96 (inactive)
same,normalized growth,"locus YDR069C, strain doa4, stronger effect = lower value",0.95 (inactive)
same,normalized growth,"locus YDR101C, strain arx1, stronger effect = lower value",0.994 (inactive)
same,normalized growth,"locus YDR137W, strain rgp1, stronger effect = lower value",0.943 (inactive)
same,normalized growth,"locus YDR150W, strain NUM1, stronger effect = lower value",1.01 (inactive) and 0.989 (inactive)
same,normalized growth,"locus YDR159W, strain sac3, stronger effect = lower value",0.855 (active)
same,normalized growth,"locus YDR162C, strain NBP2, stronger effect = lower value",0.988 (inactive)
same,normalized growth,"locus YDR195W, strain ref2",0.997 (inactive)
same,normalized growth,"locus YDR297W, strain sur2, stronger effect = lower value",0.965 (inactive)
same,normalized growth,"locus YDR318W, strain mcm21, stronger effect = lower value",0.966 (inactive)
same,normalized growth,"locus YDR334W, strain swr1, stronger effect = lower value",0.876 (active)
same,normalized growth,"locus YDR335W, strain msn5, stronger effect = lower value",0.96 (inactive)
same,normalized growth,"locus YDR388W, stronger effect = lower value",0.983 (inactive)
same,normalized growth,"locus YDR392W, strain spt3, stronger effect = lower value",0.562 (active)
same,normalized growth,"locus YDR502C, strain sam2, stronger effect = lower value",0.881 (active)
same,normalized growth,"locus YEL003W, strain gim4, stronger effect = lower value",0.803 (active)
same,normalized growth,"locus YEL037C, strain rad23, stronger effect = lower value",0.94 (inactive)
same,normalized growth,"locus YEL061C, strain CIN8 (second series), stronger effect = lower value",0.952 (inactive)
same,normalized growth,"locus YEL061C, strain CIN8, stronger effect = lower value",1.04 (inactive)
same,normalized growth,"locus YER002W, strain NOP16, stronger effect = lower value",1.02 (inactive)
same,normalized growth,"locus YER015W, strain faa2, stronger effect = lower value",0.899 (active)
same,normalized growth,"locus YER016W, strain bim1, stronger effect = lower value",0.875 (active)
same,normalized growth,"locus YER110C, stronger effect = lower value",0.986 (inactive)
same,normalized growth,"locus YER111C, strain swi4, stronger effect = lower value",0.958 (inactive)
same,normalized growth,"locus YER155C, strain BEM2 (second series), stronger effect = lower value",0.583 (active)
same,normalized growth,"locus YER155C, strain BEM2, stronger effect = lower value",1 (inactive)
same,normalized growth,"locus YER167W, strain BCK2, stronger effect = lower value",1.02 (inactive)
same,normalized growth,"locus YFR010W, strain ubp6, stronger effect = lower value",0.836 (active)
same,normalized growth,"locus YGL078C, strain dbp3, stronger effect = lower value",0.912 (active)
same,normalized growth,"locus YGL086W, strain mad1, stronger effect = lower value",0.956 (inactive)
same,normalized growth,"locus YGL167C, strain pmr1, stronger effect = lower value",0.959 (inactive)
same,normalized growth,"locus YGL173C, strain kem1, stronger effect = lower value",0.922 (inactive)
same,normalized growth,"locus YGL227W, strain vid30, stronger effect = lower value",0.925 (inactive)
same,normalized growth,"locus YGL240W, strain doc1, stronger effect = lower value",0.682 (active)
same,normalized growth,"locus YGL248W, strain PDE1, stronger effect = lower value",0.943 (inactive)
same,normalized growth,"locus YGL253W, strain hxk2, stronger effect = lower value",0.985 (inactive)
same,normalized growth,"locus YGR078C, strain PAC10, stronger effect = lower value",0.991 (inactive)
same,normalized growth,"locus YGR135W, strain pre9, stronger effect = lower value",0.846 (active)
same,normalized growth,"locus YGR229C, strain SMI1, stronger effect = lower value",0.823 (inactive)
same,normalized growth,"locus YGR252W, strain gcn5, stronger effect = lower value",0.777 (inactive)
same,normalized growth,"locus YHR013C, strain ard1, stronger effect = lower value",0.64 (active)
same,normalized growth,"locus YHR027C, strain rpn1, stronger effect = lower value",0.948 (inactive)
same,normalized growth,"locus YHR030C, strain SLT2, stronger effect = lower value",1.03 (inactive) and 0.315 (active)
same,normalized growth,"locus YHR079C, strain IRE1 (second series), stronger effect = lower value",0.988 (inactive)
same,normalized growth,"locus YHR079C, strain IRE1, stronger effect = lower value",0.298 (active)
same,normalized growth,"locus YHR094C, strain hxt1, stronger effect = lower value",0.994 (inactive)
same,normalized growth,"locus YHR129C, strain ARP1, stronger effect = lower value",0.991 (inactive)
same,normalized growth,"locus YHR142W, strain chs7, stronger effect = lower value",0.87 (active)
same,normalized growth,"locus YHR200W, strain rpn10, stronger effect = lower value",0.958 (inactive)
same,normalized growth,"locus YIL066C, strain RNR3, stronger effect = lower value",0.994 (inactive)
same,normalized growth,"locus YIL073C, strain SPO22, stronger effect = lower value",0.928 (inactive)
same,normalized growth,"locus YIL125W, strain kgd1, stronger effect = lower value",0.926 (active)
same,normalized growth,"locus YIR030C, strain dcg1, stronger effect = lower value",0.991 (inactive)
same,normalized growth,"locus YJL092W, strain hpr5, stronger effect = lower value",0.922 (inactive)
same,normalized growth,"locus YJL095W, strain BCK1 (second series), stronger effect = lower value",0.963 (inactive)
same,normalized growth,"locus YJL095W, strain BCK1, stronger effect = lower value",0.928 (inactive) and 0.341 (active)
same,normalized growth,"locus YJL115W, strain asf1, stronger effect = lower value",0.923 (inactive)
same,normalized growth,"locus YJL129C, strain trk1, stronger effect = lower value",0.759 (active)
same,normalized growth,"locus YJL134W, strain LCB3, stronger effect = lower value",0.997 (inactive)
same,normalized growth,"locus YJL154C, strain vps35, stronger effect = lower value",0.975 (inactive)
same,normalized growth,"locus YJL164C, strain tpk1, stronger effect = lower value",0.878 (active)
same,normalized growth,"locus YJL166W, strain qcr8, stronger effect = lower value",0.923 (inactive)
same,normalized growth,"locus YJL168C, strain set2, stronger effect = lower value",1 (inactive)
same,normalized growth,"locus YJL187C, strain SWE1 (second series), stronger effect = lower value",1 (inactive)
same,normalized growth,"locus YJL187C, strain SWE1, stronger effect = lower value",0.944 (inactive)
same,normalized growth,"locus YJR043C, strain POL32, stronger effect = lower value",0.74 (active)
